Experimental findings from PubChem BioAssay (NCI) are described below.

Assay [1] is described as follows: NCI Yeast Anticancer Drug Screen. Data for the rad50 strain (AID 155).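 Further: 0% = growth of vehicle-only cultures of the same strain.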 Particulars: S. cerevisiae rad50 strain growth inhibition; at 50.0 µM; hits give high values. A digest of the protocol: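 Cells are treated with compound, grown, and their growth is then scored against vehicle-only cultures of the same repair-deficient yeast strain.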
Assay [2] in a line: NCI Yeast Anticancer Drug Screen. Data for the mec2-1 strain (AID 157). Particulars: S. cerevisiae mec2-1 strain, at 50.0 µM, hits give high values. Put shortly: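 Mutant yeast (mec2-1) grown with compound; growth inhibition relative to vehicle control reported.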
Assay [3] in a line: NCI Yeast Anticancer Drug Screen. Data for the sgs1 mgt1 strain (AID 161).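 Further: 0% = growth of cultures given vehicle only.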 Particulars: S. cerevisiae sgs1 mgt1 strain, at 50.0 µM, hits give high values. A digest of the protocol:
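Percent growth inhibition was derived by comparing compound-exposed mutant yeast with vehicle-exposed cultures. The strain carries alterations in DNA damage repair.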

A short description of assay [4]: NCI Yeast Anticancer Drug Screen. Data for the cln2 rad14 strain (AID 165).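 Further: 0% = growth equal to vehicle treated cultures.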 Particulars: S. cerevisiae cln2 rad14 strain, at 50.0 µM, hits give high values. A digest of the protocol:
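Readout is yeast growth inhibition versus vehicle-treated controls, using a strain with cln2 and rad14 alterations exposed to compound.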

The nature of assay [5]: NCI Yeast Anticancer Drug Screen. Data for the bub3 strain (AID 167). The settings on record: S. cerevisiae bub3 mutant strain, at 50.0 µM, hits give high values. Put shortly:
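Part of a panel of yeast mutants defective in DNA damage repair or cell cycle regulation. Each strain is grown with compound, and inhibition is calculated relative to solvent-treated cultures.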

Assay [6] in a line: NCI Yeast Anticancer Drug Screen. Data for the mlh1 rad18 strain (AID 175). The settings on record: S. cerevisiae mlh1 rad18 strain growth inhibition; at 50.0 µM; hits give high values. A digest of the protocol:
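Genetically defined yeast (DNA repair-deficient) exposed to compounds; growth inhibition determined relative to vehicle.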

SMILES strings stand for the structures. Compounds without any hit were thinned out: in the full panel of roughly 79,000, 15% have a hit. Values without a mark were called inactive. Active and inactive are the calls of the source. No stated cut-off is given here; in the data, active means growth inhibition above about 70%; inactive means the rest.

Take `Cc1ccccc1C(=O)NNC(=O)c1ccc2ccccc2c1`: the growth inhibition in assay [1] was 7.3%; in assay [2], -9.1%; in assay [3], -3.9%; in assay [4] it was 9.35%; in assay [5], -13.2%; in assay [6], -9.45%.

Turning to `CC(C)(C)C(=O)NO`, the growth inhibition is -12.6% in assay [1]; -12.1% in assay [2]; -13.6% in assay [3]; 6.8% in assay [4]; 4.5% in assay [5]; -0.3% in assay [6].

Regarding `CSC1(SC2=NCCN2)SC2(NCCN2)S1`, the growth inhibition in assay [1] was 1.75%; in assay [2], -10.8%; in assay [3], -41.6%; in assay [4] it was -24.1%; in assay [5], -1.55%; in assay [6], -18.1%.

For the compound `O=[N+]([O-])c1ccc2oc3cccnc3c2c1`, the growth inhibition is 28.6% in assay [1]; -2.8% in assay [2]; -2.65% in assay [3]; -14.1% in assay [4]; 1.3% in assay [5]; 12.8% in assay [6].

For the compound `CCCCCc1ccc2oc(=O)c3ccc(C)cc3c2c1O`, the growth inhibition was -9.7% in assay [1]; 8.7% in assay [2]; 16.2% in assay [3]; -16.8% in assay [4]; -25.3% in assay [5]; -5.6% in assay [6].

In the case of `Nc1nc(N)c(N=O)c(N)n1`, the growth inhibition in assay [1] is -10.9%; in assay [2], -8.85%; in assay [3] it was 0.6%; in assay [4], 21%; in assay [5], 3.5%; in assay [6], 15.2%.

Regarding `COc1ccc2c(cnc3c4cc(OC)c(OC)cc4ccc23)c1`, the growth inhibition in assay [1] was 15.2%; in assay [2] it was -0.85%; in assay [3], 4.05%; in assay [4], -4.9%; in assay [5], 24.9%; in assay [6], 3.6%.

As to `CN(C)c1ccc(C(=O)O)cc1`, the growth inhibition in assay [1] is -0.75%; in assay [2], 11.3%; in assay [3], -20.4%; in assay [4], -28.8%; in assay [5] it was -17.6%; in assay [6], -16.3%.

For the compound `CCOC(=O)c1cc2ccccc2nc1N`, the growth inhibition was 0% in assay [1]; 3.45% in assay [2]; -7.15% in assay [3]; -21.5% in assay [4]; -17.1% in assay [5]; 1.1% in assay [6].

Regarding `CC(=O)Nc1ccn(C2OC(COC(C)=O)C(OC(C)=O)C(OC(C)=O)C2OC(C)=O)c(=O)n1` (centres undefined), the growth inhibition was 0.3% in assay [1]; -14.3% in assay [2]; 2.45% in assay [3]; -12.1% in assay [4]; -4.3% in assay [5]; 5.55% in assay [6].

Regarding `CCCc1cc(=O)oc2c3c(c4c(c12)OC(C)(C)CC4)O[C@H](C)C(C)[C@@H]3O` (some centres undefined), the growth inhibition in assay [1] is 9.9%; in assay [2] it was 7.45%; in assay [3], 22.1%; in assay [4], -11.3%; in assay [5], 2.85%; in assay [6], -10.6%.

Regarding `CCN(CC)CCSSCCN(CC)CC`, the growth inhibition in assay [1] was -9%; in assay [2] it was 3.7%; in assay [3], -7.05%; in assay [4] it was -15.2%; in assay [5] it was 2.35%; in assay [6], 5.3%.

For `CC1(c2ccccc2)CCCCC1OC(N)=O` (centres undefined), the growth inhibition in assay [1] is 4.3%; in assay [2], -21.9%; in assay [3], -13.9%; in assay [4], 27.5%; in assay [5] it was 7.2%; in assay [6] it was -5.15%.

Turning to `CN(C)CC1CCc2ccccc2C1=O` (centres undefined), the growth inhibition in assay [1] was -16.1%; in assay [2] it was -37.2%; in assay [3] it was -46.8%; in assay [4], -2.05%; in assay [5], -52.1%; in assay [6], -48.1%.

On to `Cc1ccc(S(=O)(=O)/C=C(\I)c2ccc([N+](=O)[O-])cc2)cc1`, for which the growth inhibition is 98.8% (active) in assay [1]; 99.2% (active) in assay [2]; 99.3% (active) in assay [3]; 98.8% (active) in assay [4]; 98.9% (active) in assay [5]; 99.1% (active) in assay [6].

`COc1cc2c(oc(=O)c3c4occc4cc(OC)c23)c2cccc(O)c12`: the growth inhibition in assay [1] is -31.6%; in assay [2], -47%; in assay [3] it was -37.2%; in assay [4] it was -13.6%; in assay [5] it was -24.8%; in assay [6] it was -56.2%.

`O=NN(CCCl)C(=O)NC1CCC(O)CC1` (centres undefined): the growth inhibition in assay [1] was -16.9%; in assay [2], -10.8%; in assay [3], -24%; in assay [4], 13.2%; in assay [5], -4.2%; in assay [6] it was -4.2%.

Consider `O=C(N/N=C/C=C/c1ccccc1)c1ccccc1O`, for which the growth inhibition is -1.8% in assay [1]; 43% in assay [2]; 56.2% in assay [3]; -31.7% in assay [4]; 43.4% in assay [5]; 29.6% in assay [6].

For `Cc1cccc[n+]1[O-]`, the growth inhibition in assay [1] is 10.8%; in assay [2], -8%; in assay [3] it was 5.9%; in assay [4], -13.7%; in assay [5], 1.65%; in assay [6] it was 7%.

Turning to `CC(=O)CCC(=O)C(=[N+]=[N-])S(=O)(=O)c1ccccc1`, the growth inhibition was -15.6% in assay [1]; -0.2% in assay [2]; -26.1% in assay [3]; 2.85% in assay [4]; -9.7% in assay [5]; -9.2% in assay [6].

In the case of `OC1CCC(c2ccccc2)CC1` (centres undefined), the growth inhibition in assay [1] was 29.1%; in assay [2], 11.8%; in assay [3], 19.9%; in assay [4] it was 15.7%; in assay [5] it was 4.75%; in assay [6] it was 7.35%.

As for `COC1OC2COC(C2O)C1OS(=O)(=O)c1ccc(C)cc1` (centres undefined), the growth inhibition was -3.2% in assay [1]; 9.7% in assay [2]; 9.2% in assay [3]; -46.1% in assay [4]; -12.3% in assay [5]; -13.3% in assay [6].

On to `CN1C(=O)C2(C=CCCC2)c2ccccc21` (centres undefined), for which the growth inhibition was -10.5% in assay [1]; -8.4% in assay [2]; -0.7% in assay [3]; -14.3% in assay [4]; -0.5% in assay [5]; -10.4% in assay [6].

Regarding `Cn1cc(S(=O)(=O)NC(=O)Nc2ccc(Cl)cc2)c2ccccc21`, the growth inhibition in assay [1] was -19.4%; in assay [2] it was -9.85%; in assay [3], -1.05%; in assay [4], 29.7%; in assay [5], -20.1%; in assay [6], -13.9%.

With `C[C@]12CC[C@@H]3c4cc(OCC(F)(F)F)c(O)cc4/C(=N/O)C[C@H]3[C@@H]1CC[C@@H]2O`, the growth inhibition is -0.75% in assay [1]; -4.55% in assay [2]; 4.65% in assay [3]; 17.6% in assay [4]; 12.8% in assay [5]; 13.2% in assay [6].

Turning to `O=C1CCC(=O)N2C(=O)CCC(=O)N12`, the growth inhibition in assay [1] is -33.5%; in assay [2] it was -26.3%; in assay [3] it was -18.9%; in assay [4] it was -15.3%; in assay [5] it was 0.45%; in assay [6] it was 3.45%.

As for `SC1c2cc(Cl)ccc2-c2c(Cl)cc(Cl)cc21` (centres undefined), the growth inhibition in assay [1] is -2.7%; in assay [2], 3.35%; in assay [3], -6.05%; in assay [4], 9.1%; in assay [5] it was 10.6%; in assay [6], -11.8%.

In the case of `Brc1cccc[n+]1CCC[n+]1ccccc1Br`, the growth inhibition is 14.8% in assay [1]; 18.8% in assay [2]; 28.2% in assay [3]; 33.2% in assay [4]; 19.4% in assay [5]; 15.8% in assay [6].

On to `COC(=O)c1cccc2cnccc12`, for which the growth inhibition was 2.2% in assay [1]; -5.7% in assay [2]; 3.6% in assay [3]; -48% in assay [4]; 7.65% in assay [5]; 3.75% in assay [6].

For `CN1C(=O)c2ccccc2Cc2c(Cl)ncnc21`, the growth inhibition in assay [1] is -0.5%; in assay [2], 26.4%; in assay [3], 11.2%; in assay [4], -1.45%; in assay [5], 28.6%; in assay [6], 2.1%.

With `Oc1ccccc1-c1nc2ccccc2s1`, the growth inhibition is -0.25% in assay [1]; -37% in assay [2]; 7.85% in assay [3]; -2.7% in assay [4]; 10.3% in assay [5]; -10.2% in assay [6].

In the case of `CCC1(C)OCC(CCCCO)O1` (centres undefined), the growth inhibition in assay [1] is -16.2%; in assay [2], -14.9%; in assay [3], -9.4%; in assay [4] it was -34.9%; in assay [5], -11.4%; in assay [6], 14.3%.

Consider `O=C(Cc1ccccc1)NN1C(=O)C(Cl)C1c1ccc(O)cc1` (centres undefined), for which the growth inhibition in assay [1] is -27.9%; in assay [2] it was -16.4%; in assay [3] it was -11.2%; in assay [4], 3.7%; in assay [5] it was -29.4%; in assay [6], 3.4%.

As for `Cc1ccc(S(=O)(=O)O/C=C2/CCOC2=O)cc1`, the growth inhibition is 29.6% in assay [1]; 43.2% in assay [2]; 29.9% in assay [3]; 28.8% in assay [4]; 38.2% in assay [5]; 60.9% in assay [6].

Regarding `O=C1CCCC1C(O)(C(F)(F)F)C(F)(F)F` (centres undefined), the growth inhibition is -24.8% in assay [1]; -19.9% in assay [2]; -8.05% in assay [3]; 16.6% in assay [4]; -12% in assay [5]; -21.1% in assay [6].

As for `CSCCCNC(=O)NS(=O)(=O)c1ccc(C)cc1`, the growth inhibition in assay [1] is 6.55%; in assay [2], -1.35%; in assay [3] it was 8.95%; in assay [4] it was 7.75%; in assay [5] it was 6.6%; in assay [6] it was 2.85%.

For `COCC(C)OC(=O)c1ccccc1Cl` (centres undefined), the growth inhibition is 7.65% in assay [1]; 10.3% in assay [2]; 5.95% in assay [3]; 2.65% in assay [4]; 21.1% in assay [5]; 24.3% in assay [6].

On to `CCOC(=O)N1C(=O)c2ccccc2C1=O`, for which the growth inhibition in assay [1] was -7.35%; in assay [2], -13.2%; in assay [3] it was -16.8%; in assay [4], -8.75%; in assay [5] it was -13.3%; in assay [6], -9.25%.

Take `CCOC(=O)CCC1(C)OCC(O)CO1` (centres undefined) (tested in a mixture with another compound): the growth inhibition in assay [1] was -11.1%; in assay [2], -5.25%; in assay [3], -5.6%; in assay [4], -2.85%; in assay [5] it was -16.6%; in assay [6], -25.8%.
